# Measured values as given in PubChem BioAssay (Tox21).
# Results filed as inconclusive are left out. Unmarked numbers belong to inactive results. Active and inactive are the calls of the source. Calls come from the whole dose curve; as a rule, active = well fitted activation curve with a large enough effect in the signal ratio in the repeat runs (not every such curve was filed as active); inconclusive = weak or mixed curves; inactive = flat fitted curve, though single readings scatter; the % refers to the signal ratio.
# Assay: qHTS assay to identify small molecule agonists of H2AX (AID 1224845)
# Settings: CHO-K1 phospho-H2AX Ser139 HTRF, 3 h; series mostly up to 154 µM; activation (H2AX phosphorylation): at the top concentration
# Summary of the method: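 Wild-type CHO-K1 cells, plated overnight, exposed 3hr at 37C to 15 concentrations (0.76% DMSO final). Lysed, then HTRF anti-pH2AX (S139) cryptate and anti-H2AX-d2 antibodies, 24 hr room temperature; 665/620 nm emission read.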
# % is set by controls: 0 for no effect and ±100 for the full control effect; potency is the fitted concentration of half-maximal effect.
SMILES,activation (H2AX phosphorylation),Potency
O=C(C1CCCCC1)N1CC(=O)N2CCCc3ccccc3C2C1 (stereo not drawn),-3.83% [at 70.9 µM],
CC(=O)Nc1ccccc1O,2.99%,
Cc1ccc(NC(=O)c2ccc(CN3CCN(C)CC3)cc2)cc1Nc1nccc(-c2cccnc2)n1,-3.15% [at 70.9 µM],
COc1ccc(C(=O)Nc2ccccc2)cc1[N+](=O)[O-],-0.979%,
CCCCCCC/C=C/C=O,1.19%,
COC(=O)Cc1cccc2ccccc12,-0.554%,
CC/C=C\CCO,-0.0912%,
CCc1c(C)[nH]c2c1C(=O)C(CN1CCOCC1)CC2 (stereo not drawn),-0.501% [at 70.9 µM],
COC(=O)C(C)(C)C,-1.67%,
CC(C)C/C=C(\C=O)c1ccccc1,0.582%,
COc1ccc(/C=C/c2cc(OC)cc(=O)o2)cc1,-1.3% [at 70.9 µM],
Oc1ccc(Oc2ccccc2)cc1,,38.1 µM (active)
O=C1c2ccccc2C(=O)C1c1ccc2ccccc2n1,9.61% [at 70.9 µM],
CCCCCCCCCC(C)C=O (stereo not drawn),2.48%,
C=C[Si](OCC)(OCC)OCC,-0.659%,
CC(C)CC(C)(C)C,-1.37%,
CCCC1CCOC(C)S1 (stereo not drawn),-0.0215%,
CC(C)(Cc1c[nH]c2ccccc12)NCC(O)COc1ccccc1C#N (stereo not drawn),-5.96% [at 70.9 µM],
CCn1nc(Cc2ccccc2)cc1C1CCN(C[C@H]2C[C@H](N(C)[C@@H](C(=O)O)C(C)C)C[C@@H]2c2cccc(F)c2)CC1,-1.9%,
CC1=CC(=C(c2ccc(N)cc2)c2ccc(N)cc2)C=CC1=N,-3.22% [at 14 µM],
Clc1cc(Cl)c2c(c1)N=C1CCCCCN1C2,-4.25% [at 70.9 µM],
O=C(O)c1ccncc1,-3.4%,
COC(=O)/C=C/C(C)=C\C=C\C(C)=C\C=C\C=C(C)\C=C\C=C(C)\C=C\C(=O)O,-1.95%,
